# In article PMC7862700, “An all-to-all approach to the identification of sequence-specific readers for epigenetic DNA modifications on cytosine”:
# Tests used:
# Experiment in all cases: DAPPL (digital affinity profiling via proximity ligation, sequencing); 10 mM Tris-HCl pH 7.5, 50 mM NaCl, 1 mM DTT, 4% glycerol, room temperature, 30 min; GST-TFs on glutathione beads, 16-mer random dsDNA library, 0.1% formaldehyde crosslink after washing; high values mean tight binding
# Conditions in all cases: protein: recombinant; tags: N-terminal GST; dsDNA, one strand shown
# FLI1 = biological target: T1, FLI1 (Homo sapiens, UniProt Q01543 1-452)
# T1 sequence: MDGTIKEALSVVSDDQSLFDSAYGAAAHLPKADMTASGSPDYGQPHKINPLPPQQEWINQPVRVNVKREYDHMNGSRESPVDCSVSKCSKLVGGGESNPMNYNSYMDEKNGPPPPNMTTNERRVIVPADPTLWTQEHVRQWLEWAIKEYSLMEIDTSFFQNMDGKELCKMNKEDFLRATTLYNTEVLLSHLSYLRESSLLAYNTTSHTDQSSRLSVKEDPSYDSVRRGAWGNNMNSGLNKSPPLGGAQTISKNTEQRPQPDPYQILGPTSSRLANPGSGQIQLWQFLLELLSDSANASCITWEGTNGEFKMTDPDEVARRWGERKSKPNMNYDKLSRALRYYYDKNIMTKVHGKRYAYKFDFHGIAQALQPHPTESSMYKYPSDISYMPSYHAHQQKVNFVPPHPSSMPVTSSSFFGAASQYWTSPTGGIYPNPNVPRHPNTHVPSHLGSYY
# Summary of the method: (§1)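 The binding signal reported is, for every hexamer, its read frequency for a factor over its read frequency for the tag-only sample. Reads came from pools of yeast-expressed, GST-fused human transcription factors on glutathione beads, barcoded with DNA and mixed with that sample, which were incubated with 200 nmole of a random double-stranded 16-mer DNA library in Tris/NaCl/DTT/glycerol buffer at room temperature for 30 min. After washing, the pools were crosslinked with 0.1% formaldehyde, proximity-ligated with BsaI/T4 ligase for 1 h at 37 °C, PCR-amplified and sequenced on an Illumina NextSeq500.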
# ELK1 = biological target: T2, ELK1 (Homo sapiens, UniProt P19419 1-428)
# T2 sequence: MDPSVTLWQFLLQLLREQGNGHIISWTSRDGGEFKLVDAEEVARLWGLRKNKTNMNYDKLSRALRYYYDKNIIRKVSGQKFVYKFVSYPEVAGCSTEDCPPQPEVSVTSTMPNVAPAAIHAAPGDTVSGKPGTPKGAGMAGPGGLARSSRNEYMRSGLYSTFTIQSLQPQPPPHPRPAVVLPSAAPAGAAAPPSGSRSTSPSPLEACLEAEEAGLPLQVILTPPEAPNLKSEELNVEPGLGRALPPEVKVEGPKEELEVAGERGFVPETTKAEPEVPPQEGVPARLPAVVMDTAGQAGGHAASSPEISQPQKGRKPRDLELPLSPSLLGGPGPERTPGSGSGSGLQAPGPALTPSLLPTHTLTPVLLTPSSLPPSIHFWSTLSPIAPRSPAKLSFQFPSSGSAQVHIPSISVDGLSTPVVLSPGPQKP
# Summary of the method: as §1
# GABPA = biological target: T3, GABPA (Homo sapiens, UniProt Q06546 1-454)
# T3 sequence: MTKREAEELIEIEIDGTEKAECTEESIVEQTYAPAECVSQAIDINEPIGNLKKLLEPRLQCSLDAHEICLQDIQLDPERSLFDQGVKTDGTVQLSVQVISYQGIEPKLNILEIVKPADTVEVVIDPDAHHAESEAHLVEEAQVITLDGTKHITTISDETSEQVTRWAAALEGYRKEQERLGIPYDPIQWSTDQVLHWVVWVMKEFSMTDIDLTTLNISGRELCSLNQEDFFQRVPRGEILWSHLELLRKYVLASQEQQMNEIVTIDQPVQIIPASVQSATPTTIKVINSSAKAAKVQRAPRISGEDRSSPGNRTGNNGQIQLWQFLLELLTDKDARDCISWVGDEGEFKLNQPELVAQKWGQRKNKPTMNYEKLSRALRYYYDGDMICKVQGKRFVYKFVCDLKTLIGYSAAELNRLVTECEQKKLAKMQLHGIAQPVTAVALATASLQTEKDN
# Summary of the method: as §1
# ERG = biological target: T4, ERG (Homo sapiens, UniProt P11308 1-479)
# T4 sequence: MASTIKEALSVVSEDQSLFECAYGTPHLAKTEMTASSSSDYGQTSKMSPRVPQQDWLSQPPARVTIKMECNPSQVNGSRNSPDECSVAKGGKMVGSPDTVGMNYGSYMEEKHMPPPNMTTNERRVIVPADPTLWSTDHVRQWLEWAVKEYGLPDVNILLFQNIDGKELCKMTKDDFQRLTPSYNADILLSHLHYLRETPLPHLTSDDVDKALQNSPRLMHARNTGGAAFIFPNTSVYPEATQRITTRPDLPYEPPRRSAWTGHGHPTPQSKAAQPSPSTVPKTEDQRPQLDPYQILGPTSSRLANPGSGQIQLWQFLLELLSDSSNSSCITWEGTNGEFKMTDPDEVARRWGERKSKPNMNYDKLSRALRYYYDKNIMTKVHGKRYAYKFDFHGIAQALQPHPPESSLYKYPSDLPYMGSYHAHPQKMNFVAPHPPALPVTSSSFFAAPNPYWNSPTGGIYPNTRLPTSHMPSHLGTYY
# Summary of the method: as §1
# ELF1 = ELF1 (Homo sapiens, UniProt P32519 1-619)
# Chain of ELF1 (P32519 whole entry): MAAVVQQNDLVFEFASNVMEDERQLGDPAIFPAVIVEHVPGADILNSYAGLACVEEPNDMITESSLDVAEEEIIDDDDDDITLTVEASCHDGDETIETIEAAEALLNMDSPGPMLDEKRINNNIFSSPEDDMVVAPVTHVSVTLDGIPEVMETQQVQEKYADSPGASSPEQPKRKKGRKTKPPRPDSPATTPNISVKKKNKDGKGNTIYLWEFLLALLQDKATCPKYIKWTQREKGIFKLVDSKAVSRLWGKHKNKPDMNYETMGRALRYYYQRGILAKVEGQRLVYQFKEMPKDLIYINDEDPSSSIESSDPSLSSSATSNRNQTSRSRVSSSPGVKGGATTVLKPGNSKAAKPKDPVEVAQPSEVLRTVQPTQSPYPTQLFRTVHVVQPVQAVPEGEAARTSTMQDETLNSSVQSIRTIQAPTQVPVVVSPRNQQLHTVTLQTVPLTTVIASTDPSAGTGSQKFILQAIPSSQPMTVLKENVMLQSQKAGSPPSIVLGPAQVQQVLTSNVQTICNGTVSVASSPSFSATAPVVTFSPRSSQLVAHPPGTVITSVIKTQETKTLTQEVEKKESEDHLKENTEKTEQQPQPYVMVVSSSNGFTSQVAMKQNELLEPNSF
# Summary of the method: as §1
# EHF = biological target: T5, EHF (Homo sapiens, UniProt Q9NZC4 1-300)
# T5 sequence: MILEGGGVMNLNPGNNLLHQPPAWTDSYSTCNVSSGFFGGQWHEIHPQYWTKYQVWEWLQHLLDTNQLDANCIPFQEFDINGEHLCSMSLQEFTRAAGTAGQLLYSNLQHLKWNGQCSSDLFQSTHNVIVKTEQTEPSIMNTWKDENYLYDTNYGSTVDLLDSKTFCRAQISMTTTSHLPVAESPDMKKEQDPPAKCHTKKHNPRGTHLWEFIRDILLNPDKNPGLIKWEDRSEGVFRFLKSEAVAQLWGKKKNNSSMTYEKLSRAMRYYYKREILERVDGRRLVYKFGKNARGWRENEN
# Summary of the method: as §1
# SPI1 = SPI1 (Homo sapiens, UniProt P17947 1-270)
# Summary of the method: as §1
# SPIB = SPIB (Homo sapiens, UniProt Q01892 1-262)
# Chain of SPIB (Q01892 whole entry): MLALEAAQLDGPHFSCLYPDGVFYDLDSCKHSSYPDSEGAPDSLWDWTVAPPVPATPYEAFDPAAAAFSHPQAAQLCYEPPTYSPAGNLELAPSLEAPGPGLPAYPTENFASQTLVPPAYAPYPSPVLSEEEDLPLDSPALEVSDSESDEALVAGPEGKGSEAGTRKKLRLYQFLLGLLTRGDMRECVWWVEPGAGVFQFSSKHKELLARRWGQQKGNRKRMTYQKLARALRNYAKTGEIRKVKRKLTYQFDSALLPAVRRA
# Summary of the method: as §1
# ELK3 = biological target: T6, ELK3 (Homo sapiens, UniProt P41970 1-407)
# T6 sequence: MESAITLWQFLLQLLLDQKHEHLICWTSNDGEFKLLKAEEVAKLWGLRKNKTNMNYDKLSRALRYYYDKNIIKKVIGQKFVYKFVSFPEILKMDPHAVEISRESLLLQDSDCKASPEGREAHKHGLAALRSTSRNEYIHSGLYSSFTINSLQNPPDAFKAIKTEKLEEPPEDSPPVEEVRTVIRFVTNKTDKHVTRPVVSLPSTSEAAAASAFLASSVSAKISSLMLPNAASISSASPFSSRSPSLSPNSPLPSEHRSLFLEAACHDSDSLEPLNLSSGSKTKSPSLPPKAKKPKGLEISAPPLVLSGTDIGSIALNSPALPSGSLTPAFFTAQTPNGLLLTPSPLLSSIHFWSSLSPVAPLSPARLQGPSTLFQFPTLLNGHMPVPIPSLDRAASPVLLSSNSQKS
# Summary of the method: as §1
sequence,measurement,setting,value
TCTCAG,binding signal,FLI1,"1.4 fold enrichment (6-mer frequency, TF over GST control)"
same,binding signal,ELK1,"1.48 fold enrichment (6-mer frequency, TF over GST control)"
same,binding signal,GABPA,"1.42 fold enrichment (6-mer frequency, TF over GST control)"
same,binding signal,ERG,"1.43 fold enrichment (6-mer frequency, TF over GST control)"
same,binding signal,ELF1,"1.45 fold enrichment (6-mer frequency, TF over GST control)"
same,binding signal,EHF,"1.43 fold enrichment (6-mer frequency, TF over GST control)"
same,binding signal,SPI1,"1.55 fold enrichment (6-mer frequency, TF over GST control)"
same,binding signal,SPIB,"1.39 fold enrichment (6-mer frequency, TF over GST control)"
same,binding signal,ELK3,"1.39 fold enrichment (6-mer frequency, TF over GST control)"
